PubChem BioAssay
For some assays here: Potency and affinity values are given separately. Activity calls are given as the source filed them. Unless noted, the rule behind the calls is not given here.

Columns and labels:
[1] = antimalarial activity against Dd2 strain (AID 2302;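 active = growth inhibition above 50% at the single 2 µM test dose, taken to imply half-maximal potency below 2 µM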;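 note: 0% = DMSO untreated growth and 100% = chloroquine plus artemisinin killed control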); details: P. falciparum Dd2 in RBCs, LDH growth readout, 72 h; at 2 µM; hits give high values
[2] = HepG2 cytotoxicity, primary screen, cytotoxicity control for P. falciparum antimalarial project, cell-based, ATP luminescence (AID 2303;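 active = inhibition above 50%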;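 note: 0% = DMSO wells and 100% = digitonin-killed cells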); details: HepG2 viability, 24-48 h, at 10 µM, hits give high values
[3] = target: L-lactate dehydrogenase (Plasmodium falciparum (isolate CDC / Honduras)) (UniProt Q27743); test: PfLDH activity inhibition – cell lysate, 3D7 strain, counter-screen for P. falciparum growth inhibition project (AID 2304);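 note: 0% = vehicle and 100% = reference inhibitor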; details: P. falciparum 3D7 crude extract, LDH APAD/NBT absorbance; at 2 µM; hits give high values
[4] = inhibition of 3D7 malaria parasite growth – strain 3D7 (AID 2306);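 note: 0% = DMSO wells and 100% = chloroquine plus artemisinin control wells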; details: P. falciparum 3D7 erythrocytic growth, LDH absorbance, 72 h; at 2 µM; hits give high values
[5] = target: Calcium-dependent protein kinase 1 (Plasmodium falciparum (isolate 3D7)) (UniProt P62344); test: PfCDPK1 kinase inhibitors, biochemical, TCAMS library (AID 1159585; cut-off not given, nearly all actives have IC50 up to about 0.98 µM;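 note: inhibitors leave more ATP so luminescence rises with inhibition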); details: recombinant PfCDPK1, Kinase-Glo ATP depletion luminescence
[6] = target: Plasmodium falciparum protein kinase 6 (PK6, PF3D7_1337100) (UniProt Q8IDW1); test: PfPK6 kinase inhibitors, biochemical, TCAMS library (AID 1159586); details: recombinant PfPK6, Kinase-Glo ATP depletion luminescence
[7] = target: Protein kinase 7 (PK7), Plasmodium falciparum 3D7 (PF3D7_0213400) (UniProt Q7YTF7); test: inhibition of Plasmodium PK7 catalytic activity – biochemical, TCAMS antimalarial set, Kinase-Glo luminescence (AID 1159587); details: recombinant PfPK7, Kinase-Glo ATP depletion luminescence
[8] = target: Calcium-dependent protein kinase 4 (Plasmodium falciparum (isolate 3D7)) (UniProt Q8IBS5); test: PfCDPK4 kinase inhibitors, biochemical, TCAMS library (AID 1159588; cut-off not given, nearly all actives have IC50 up to about 0.91 µM); details: recombinant PfCDPK4, Kinase-Glo ATP depletion luminescence
Chain of Calcium-dependent protein kinase 4 (Plasmodium falciparum (isolate 3D7)) (Q8IBS5 whole entry, looked up): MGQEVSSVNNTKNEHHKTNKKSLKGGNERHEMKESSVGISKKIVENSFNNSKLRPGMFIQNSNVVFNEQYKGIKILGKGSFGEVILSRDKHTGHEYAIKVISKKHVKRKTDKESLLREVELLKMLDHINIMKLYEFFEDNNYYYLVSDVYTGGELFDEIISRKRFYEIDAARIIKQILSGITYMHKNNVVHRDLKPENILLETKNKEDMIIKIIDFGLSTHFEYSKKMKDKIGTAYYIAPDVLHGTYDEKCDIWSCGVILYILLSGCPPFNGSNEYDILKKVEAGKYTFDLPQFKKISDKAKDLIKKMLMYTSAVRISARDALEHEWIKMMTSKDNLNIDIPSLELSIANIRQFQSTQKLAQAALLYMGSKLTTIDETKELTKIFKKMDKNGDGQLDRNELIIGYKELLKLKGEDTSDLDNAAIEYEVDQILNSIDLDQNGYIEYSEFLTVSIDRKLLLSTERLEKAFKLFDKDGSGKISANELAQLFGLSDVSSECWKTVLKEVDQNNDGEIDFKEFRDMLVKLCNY

Chain of Protein kinase 7 (PK7), Plasmodium falciparum 3D7 (PF3D7_0213400) (Q7YTF7 1-343): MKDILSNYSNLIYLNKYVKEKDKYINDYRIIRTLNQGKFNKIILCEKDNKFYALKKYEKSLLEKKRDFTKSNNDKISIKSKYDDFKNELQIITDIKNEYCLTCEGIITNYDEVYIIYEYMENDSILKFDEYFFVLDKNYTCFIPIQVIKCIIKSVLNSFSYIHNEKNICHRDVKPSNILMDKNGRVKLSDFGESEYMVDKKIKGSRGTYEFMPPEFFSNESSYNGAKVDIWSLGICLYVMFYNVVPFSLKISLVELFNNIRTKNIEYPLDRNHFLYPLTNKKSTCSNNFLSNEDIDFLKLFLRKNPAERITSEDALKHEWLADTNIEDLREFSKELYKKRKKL
Chain of L-lactate dehydrogenase (Plasmodium falciparum (isolate CDC / Honduras)) (Q27743 whole entry, looked up): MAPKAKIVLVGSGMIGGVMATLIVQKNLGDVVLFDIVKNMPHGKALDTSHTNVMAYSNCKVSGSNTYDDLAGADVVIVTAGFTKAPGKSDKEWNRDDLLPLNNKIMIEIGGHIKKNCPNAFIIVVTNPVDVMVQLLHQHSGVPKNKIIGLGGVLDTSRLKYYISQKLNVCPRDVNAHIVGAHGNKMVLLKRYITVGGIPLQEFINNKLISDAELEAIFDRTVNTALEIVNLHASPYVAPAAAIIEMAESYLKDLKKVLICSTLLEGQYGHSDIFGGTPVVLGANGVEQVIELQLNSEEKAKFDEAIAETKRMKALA
Chain of Plasmodium falciparum protein kinase 6 (PK6, PF3D7_1337100) (Q8IDW1 1-305): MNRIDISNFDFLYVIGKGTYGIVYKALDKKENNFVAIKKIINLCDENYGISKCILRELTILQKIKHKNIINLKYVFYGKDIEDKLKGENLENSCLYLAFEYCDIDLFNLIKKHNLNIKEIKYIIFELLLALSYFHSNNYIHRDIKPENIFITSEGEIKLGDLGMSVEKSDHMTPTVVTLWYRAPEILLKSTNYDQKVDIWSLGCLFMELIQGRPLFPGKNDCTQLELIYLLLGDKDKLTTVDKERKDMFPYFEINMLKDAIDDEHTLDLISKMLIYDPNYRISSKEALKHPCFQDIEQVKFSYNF
Chain of Calcium-dependent protein kinase 1 (Plasmodium falciparum (isolate 3D7)) (P62344 whole entry, looked up): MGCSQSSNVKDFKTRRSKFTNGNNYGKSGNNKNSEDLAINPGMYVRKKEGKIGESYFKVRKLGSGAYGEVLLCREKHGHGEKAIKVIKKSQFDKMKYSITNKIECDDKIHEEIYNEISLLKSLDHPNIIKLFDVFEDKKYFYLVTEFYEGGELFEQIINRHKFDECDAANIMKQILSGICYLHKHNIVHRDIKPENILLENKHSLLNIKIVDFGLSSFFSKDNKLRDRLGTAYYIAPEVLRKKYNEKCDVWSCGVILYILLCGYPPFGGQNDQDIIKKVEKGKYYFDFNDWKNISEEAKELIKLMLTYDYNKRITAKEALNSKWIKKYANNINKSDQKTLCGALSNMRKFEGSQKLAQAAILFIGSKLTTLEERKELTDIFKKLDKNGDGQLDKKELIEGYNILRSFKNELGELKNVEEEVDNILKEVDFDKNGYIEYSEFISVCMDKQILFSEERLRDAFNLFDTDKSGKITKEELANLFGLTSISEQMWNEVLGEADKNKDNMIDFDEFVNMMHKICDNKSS

CC(C)Oc1ccc(N2CCN(CCCCNC(=O)c3ccc(NC(=O)c4ccc(Cl)cc4)cc3)CC2)c(OC(C)C)c1
active: growth inhibition [1] 85% | growth inhibition [4] 102%
inactive: inhibition [2] 31% | inhibition [3] 1% | outcome [5] | outcome [6] | outcome [7] | outcome [8]

COc1ccc(NC(=O)CSc2nc(-c3ccccc3Cl)ns2)cc1OC
active: growth inhibition [1] 63% | growth inhibition [4] 97%
inactive: inhibition [2] -1% | inhibition [3] -2% | outcome [5] | outcome [6] | outcome [7] | outcome [8]

N#Cc1ccc(-c2ccc(C(=O)NCCCCN3CCC(c4ccc5c(c4OCC(N)=O)CCCC5)CC3)nc2)cc1
inactive: inhibition [2] 21% | inhibition [3] -4% | outcome [5] | outcome [6] | outcome [7] | outcome [8]
active: growth inhibition [1] 97% | growth inhibition [4] 100%

O=S(=O)(c1csc2ccccc12)N(CCC(O)(C(F)(F)F)C(F)(F)F)Cc1cccc(O)c1
active: growth inhibition [1] 100% | growth inhibition [4] 101%
inactive: inhibition [2] -11% | inhibition [3] 7% | outcome [5] | outcome [6] | outcome [7] | outcome [8]

CCCCCCCc1c(C)[nH]c2cccc(OC)c2c1=O
inactive: growth inhibition [1] 47% | inhibition [2] 43% | inhibition [3] 0% | outcome [5] | outcome [6] | outcome [7] | outcome [8]
active: growth inhibition [4] 95%

C=CCOC(=O)N1CCC(CNCc2ccc(-c3cccc(-c4nc5ccc(F)cc5[nH]4)c3)cc2)C1 (stereo not given)
active: growth inhibition [1] 99% | growth inhibition [4] 102%
inactive: inhibition [2] 26% | inhibition [3] -2% | outcome [5] | outcome [6] | outcome [7] | outcome [8]

Cc1ccccc1C1CCN(C2CCC(NC(=O)/C=C/c3cccc(Cl)c3F)CC2)CC1 (stereo not given)
active: inhibition [2] 87% | growth inhibition [4] 101%
inactive: growth inhibition [1] 37% | inhibition [3] 4% | outcome [5] | outcome [6] | outcome [7] | outcome [8]

CCc1c(C)nc(-n2nc(C)cc2NC(=O)c2ccc(OC)cc2OC)[nH]c1=O
active: growth inhibition [1] 57% | growth inhibition [4] 96%
inactive: inhibition [2] 42% | inhibition [3] 1% | outcome [5] | outcome [6] | outcome [7] | outcome [8]

Cc1cccc2[nH]c(-c3ccc(-c4ccc(CN5CCC(C(N)=O)CC5)cc4)cc3)nc12
inactive: growth inhibition [1] 32% | inhibition [2] 8% | inhibition [3] 1% | outcome [5] | outcome [6] | outcome [7] | outcome [8]
active: growth inhibition [4] 91%

Cc1cccc2[nH]c(-c3ccc(-c4ccc(NC(=O)NCc5cccc(F)c5)cc4)cc3)nc12
active: growth inhibition [4] 97%
inactive: growth inhibition [1] 12% | inhibition [2] 46% | inhibition [3] 7% | outcome [5] | outcome [6] | outcome [7] | outcome [8]

CN1CCN(Cc2cccc(-c3ccc4c(Nc5ccc(F)cc5Cl)ccnc4c3)c2)CC1
active: growth inhibition [1] 100% | growth inhibition [4] 101%
inactive: inhibition [2] 20% | inhibition [3] -1% | outcome [5] | outcome [6] | outcome [7] | outcome [8]

CC(=O)NCC(=O)NC1=NC(C)(C)N(OCc2ccc3ccccc3c2)C(N)=N1
active: growth inhibition [1] 97% | inhibition [2] 66% | growth inhibition [4] 95%
inactive: inhibition [3] -1% | outcome [5] | outcome [6] | outcome [7] | outcome [8]

CCN(CC)CCNc1ccnc2ccc3ccccc3c12
inactive: inhibition [2] 5% | inhibition [3] 6% | outcome [5] | outcome [6] | outcome [7] | outcome [8]
active: growth inhibition [1] 67% | growth inhibition [4] 100%

O=c1cc(NCCCCNCc2cccc(Cl)c2)[nH]c2ccccc12
active: growth inhibition [4] 98%
inactive: growth inhibition [1] 41% | inhibition [2] 2% | inhibition [3] -3% | outcome [5] | outcome [6] | outcome [7] | outcome [8]

CN1CCN(CCCNCc2cccc(-c3ccc(CNCCc4ccccc4)cc3)c2)CC1
active: growth inhibition [4] 100%
inactive: growth inhibition [1] 20% | inhibition [2] 36% | inhibition [3] -9% | outcome [5] | outcome [6] | outcome [7] | outcome [8]

CN1CCCC(CN2CCN(Cc3cccc(-c4ccc(-c5nc6ccccc6[nH]5)cc4)c3)CC2)C1 (stereo not given)
inactive: inhibition [3] -2% | outcome [5] | outcome [6] | outcome [7] | outcome [8]
active: growth inhibition [1] 101% | inhibition [2] 73% | growth inhibition [4] 100%

COc1ccc(CCNC(=O)c2cc3c(=O)n4cccc(C)c4nc3n(C)c2=N)cc1
active: growth inhibition [1] 99% | growth inhibition [4] 99%
inactive: inhibition [2] 22% | inhibition [3] 4% | outcome [5] | outcome [6] | outcome [7] | outcome [8]

COc1ccc(CN2CCC(N3CCc4cc(NC(=O)c5cc(C)on5)ccc43)C2)cc1Cl (stereo not given)
active: growth inhibition [1] 91% | growth inhibition [4] 94%
inactive: inhibition [2] 15% | inhibition [3] 2% | outcome [5] | outcome [6] | outcome [7] | outcome [8]

O=C(N[C@H]1CCN(Cc2ccc(OCCCN3CCCCC3)cc2)C1)c1ccc(Cl)c(Cl)c1
active: growth inhibition [4] 102%
inactive: growth inhibition [1] 36% | inhibition [2] 27% | inhibition [3] 0% | outcome [5] | outcome [6] | outcome [7] | outcome [8]

COc1ccc2ncc(C)c(CCN3CCC(NCc4ccc5c(n4)NC(=O)CS5)CC3)c2c1
active: growth inhibition [1] 53% | growth inhibition [4] 100%
inactive: inhibition [2] 14% | inhibition [3] -4% | outcome [5] | outcome [6] | outcome [7] | outcome [8]

COc1ccc(NS(=O)(=O)c2ccc(C(=O)Nc3ccc(C(F)(F)F)cc3)cc2)cc1N1CCN(CC2CC2)CC1
inactive: growth inhibition [1] -5% | inhibition [2] 15% | inhibition [3] 1% | outcome [5] | outcome [6] | outcome [7] | outcome [8]
active: growth inhibition [4] 92%

CN1CCN(Cc2cccc(-c3cc4nccc(Nc5ccc(Oc6ccccc6)cc5)c4cc3Cl)c2)CC1
inactive: inhibition [2] 10% | inhibition [3] -3% | outcome [5] | outcome [6] | outcome [7] | outcome [8]
active: growth inhibition [1] 96% | growth inhibition [4] 101%

CCOc1cc(C(=O)N[C@@H](Cc2ccccc2)[C@H](O)CNC(C)(C)c2cccc(OC)c2)cc(N2CCCS2(=O)=O)c1
inactive: inhibition [2] -5% | inhibition [3] -3% | outcome [5] | outcome [6] | outcome [7] | outcome [8]
active: growth inhibition [1] 99% | growth inhibition [4] 99%

O=C(C=Cc1cc([N+](=O)[O-])ccc1Cl)N1CCC(CCN2CCC(c3c[nH]c4ccccc34)CC2)CC1
inactive: growth inhibition [1] 26% | inhibition [2] 25% | inhibition [3] -2% | outcome [5] | outcome [6] | outcome [7] | outcome [8]
active: growth inhibition [4] 92%

CCCCCCC(C)c1cc(O)c2c(c1)OC(=O)CC2(CC)c1ccccn1 (stereo not given)
inactive: growth inhibition [1] -2% | inhibition [2] 15% | inhibition [3] -2% | outcome [5] | outcome [6] | outcome [7] | outcome [8]
active: growth inhibition [4] 100%

Cc1cc2nc(-c3ccc(C(=O)NC4CCN(Cc5ccccc5)CC4)cc3)[nH]c2cc1C
inactive: inhibition [2] -6% | inhibition [3] -5% | outcome [5] | outcome [6] | outcome [7] | outcome [8]
active: growth inhibition [1] 99% | growth inhibition [4] 93%

CC(C)(C)c1cc(Cn2ccnc2)cc(C(C)(C)C)c1O
inactive: growth inhibition [1] 3% | inhibition [2] 4% | inhibition [3] -2% | outcome [5] | outcome [6] | outcome [7] | outcome [8]
active: growth inhibition [4] 85%

CN1CCC(C(=O)N(Cc2ccc(-c3ccc(CNCCc4ccccc4)cn3)cc2)C2Cc3ccccc3C2)CC1
active: growth inhibition [1] 97% | inhibition [2] 65% | growth inhibition [4] 88%
inactive: inhibition [3] -2% | outcome [5] | outcome [6] | outcome [7] | outcome [8]

CCCCOP(=O)(OCCCC)C(=Cc1ccc(O)c2ccccc12)P(=O)(OCCCC)OCCCC
inactive: inhibition [2] 1% | inhibition [3] -6% | outcome [5] | outcome [6] | outcome [7] | outcome [8]
active: growth inhibition [1] 64% | growth inhibition [4] 84%

Cc1[nH]c(C)c(-c2ccc(Oc3cccc(Cl)c3)cc2)c(=O)c1Br
active: growth inhibition [1] 97% | growth inhibition [4] 98%
inactive: inhibition [2] 46% | inhibition [3] 3% | outcome [5] | outcome [6] | outcome [7] | outcome [8]

COC(=O)[C@@H](NC(=O)[C@H](Cc1ccc(OC)c(OC)c1)Nc1ccc(C#N)c2ccccc12)c1ccc(O)cc1
inactive: inhibition [2] 6% | inhibition [3] 5% | outcome [5] | outcome [6] | outcome [7] | outcome [8]
active: growth inhibition [1] 100% | growth inhibition [4] 101%

CC(C)(C)c1ccc(/C=C/C(=O)NCCCCCN2CCC(c3c[nH]c4ccccc34)CC2)cc1
inactive: growth inhibition [1] 12% | inhibition [3] 8% | outcome [5] | outcome [6] | outcome [7] | outcome [8]
active: inhibition [2] 70% | growth inhibition [4] 91%

COc1cc(OC)c(NC(=O)Nc2ccnc3ccccc23)cc1Cl
active: growth inhibition [4] 97%
inactive: growth inhibition [1] 9% | inhibition [2] 19% | inhibition [3] -2% | outcome [5] | outcome [6] | outcome [7] | outcome [8]

C=CCOc1cccc2c1CCN(CCN1CCC(NC(=O)c3ccc(-c4ccc(Cl)cc4)cc3)CC1)C2
inactive: growth inhibition [1] 22% | inhibition [2] 35% | inhibition [3] -2% | outcome [5] | outcome [6] | outcome [7] | outcome [8]
active: growth inhibition [4] 93%

COc1cc(Cc2cnc(N)nc2N)cc(OCCCc2cc(OCc3ccccc3)no2)c1OC
active: growth inhibition [4] 86%
inactive: growth inhibition [1] 4% | inhibition [2] 30% | inhibition [3] 2% | outcome [5] | outcome [6] | outcome [7] | outcome [8]

CCC(C)(C)c1ccc2nc(N)nc(N)c2c1C
active: growth inhibition [1] 82% | inhibition [2] 62% | growth inhibition [4] 91%
inactive: inhibition [3] 1% | outcome [5] | outcome [6] | outcome [7] | outcome [8]

CN1CCN(CC(O)CNC(=O)Nc2ccc(Cl)cc2)CC1 (stereo not given)
inactive: inhibition [2] 1% | inhibition [3] -3% | outcome [5] | outcome [6] | outcome [7] | outcome [8]
active: growth inhibition [1] 98% | growth inhibition [4] 99%

COc1cc2nc(Nc3ccc(Oc4ccccc4)cc3)nc(Nc3ccc(Oc4ccccc4)cc3)c2cc1OC
inactive: growth inhibition [1] 45% | inhibition [2] 5% | inhibition [3] 6% | outcome [5] | outcome [6] | outcome [7] | outcome [8]
active: growth inhibition [4] 95%

COc1ccc(Nc2nc(NC3CCN(C)CC3)cc(-c3ccc(OC)cc3)n2)cc1
inactive: inhibition [3] 4% | outcome [5] | outcome [6] | outcome [7] | outcome [8]
active: growth inhibition [1] 51% | inhibition [2] 62% | growth inhibition [4] 100%

O=C(Nc1cccc(-c2cccc(-c3nc4ccc(C(F)(F)F)cc4[nH]3)c2)c1)c1cccnc1Cl
active: growth inhibition [1] 58% | inhibition [2] 56% | growth inhibition [4] 95%
inactive: inhibition [3] 1% | outcome [5] | outcome [6] | outcome [7] | outcome [8]
